Assay results taken from PubChem BioAssay AID1159580 (chemical genetic matrix, 2015).
The whole screen tested about 5,500 compounds, of which about 2,000 (36%) were called active. About 18% were inconclusive and are not listed. Cut-off read from the data, not from the text of the source: active = normalized growth mostly below about 0.91 (no sharp cut-off); inconclusive = no clear call, values can overlap the other calls; inactive = mostly above about 0.92. The list shows a part of the results.

Assay: chemical genetic growth profiling, strain panel (AID 1159580);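 note: tested at 20 µM; growth read once vehicle control cultures reached saturation at 30 °C; 1 = growth at the plate median or of vehicle wells; lower values mean less growth of the strain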
Details: S. cerevisiae deletion strains, growth OD
[1] = locus YAL021C, strain ccr4, stronger effect = lower value
[2] = locus YAL026C, strain drs2, stronger effect = lower value
[3] = locus YAL030W, strain snc1, stronger effect = lower value
[4] = locus YBL061C, strain skt5, stronger effect = lower value
[5] = locus YBR009C, strain hhf1, stronger effect = lower value
[6] = locus YBR023C, strain chs3, stronger effect = lower value
[7] = locus YBR171W, strain sec66, stronger effect = lower value
[8] = locus YBR231C, strain swc5, stronger effect = lower value
[9] = locus YBR279W, strain paf1, stronger effect = lower value
[10] = locus YCL011C, strain gbp2, stronger effect = lower value
[11] = locus YCL016C, strain dcc1, stronger effect = lower value
[12] = locus YCL061C, strain MRC1, stronger effect = lower value
[13] = locus YCL069W, strain vba3, stronger effect = lower value
[14] = locus YCR088W, strain abp1, stronger effect = lower value
[15] = locus YDL005C, strain med2, stronger effect = lower value
[16] = locus YDL040C, strain nat1, stronger effect = lower value
[17] = locus YDR001C, strain nth1, stronger effect = lower value
[18] = locus YDR069C, strain doa4, stronger effect = lower value
[19] = locus YDR137W, strain rgp1, stronger effect = lower value
[20] = locus YDR159W, strain sac3, stronger effect = lower value
[21] = locus YDR297W, strain sur2, stronger effect = lower value
[22] = locus YDR334W, strain swr1, stronger effect = lower value
[23] = locus YDR335W, strain msn5, stronger effect = lower value
[24] = locus YDR392W, strain spt3, stronger effect = lower value
[25] = locus YEL003W, strain gim4, stronger effect = lower value
[26] = locus YEL037C, strain rad23, stronger effect = lower value
[27] = locus YEL061C, strain CIN8 (second series), stronger effect = lower value
[28] = locus YER015W, strain faa2, stronger effect = lower value
[29] = locus YER016W, strain bim1, stronger effect = lower value
[30] = locus YER111C, strain swi4, stronger effect = lower value
[31] = locus YER155C, strain BEM2 (second series), stronger effect = lower value
[32] = locus YFR010W, strain ubp6, stronger effect = lower value
[33] = locus YGL167C, strain pmr1, stronger effect = lower value
[34] = locus YGL173C, strain kem1, stronger effect = lower value
[35] = locus YGL227W, strain vid30, stronger effect = lower value
[36] = locus YGL240W, strain doc1, stronger effect = lower value
[37] = locus YGL253W, strain hxk2, stronger effect = lower value
[38] = locus YHR013C, strain ard1, stronger effect = lower value
[39] = locus YHR027C, strain rpn1, stronger effect = lower value
[40] = locus YHR030C, strain SLT2, stronger effect = lower value
[41] = locus YHR079C, strain IRE1, stronger effect = lower value
[42] = locus YHR142W, strain chs7, stronger effect = lower value
[43] = locus YJL092W, strain hpr5, stronger effect = lower value
[44] = locus YJL095W, strain BCK1 (second series), stronger effect = lower value
[45] = locus YJL095W, strain BCK1, stronger effect = lower value
[46] = locus YJL115W, strain asf1, stronger effect = lower value
[47] = locus YJL129C, strain trk1, stronger effect = lower value
[48] = locus YJL154C, strain vps35, stronger effect = lower value
[49] = locus YJL164C, strain tpk1, stronger effect = lower value
[50] = locus YJL166W, strain qcr8, stronger effect = lower value
[51] = locus YJL187C, strain SWE1, stronger effect = lower value
[52] = locus YJR066W, strain TOR1, stronger effect = lower value
[53] = locus YKL160W, strain elf1, stronger effect = lower value
[54] = locus YKR026C, strain gcn3, stronger effect = lower value
[55] = locus YKR091W, strain srl3, stronger effect = lower value
[56] = locus YLL001W, strain dnm1, stronger effect = lower value
[57] = locus YLL026W, stronger effect = lower value
[58] = locus YLL041C, strain sdh2, stronger effect = lower value
[59] = locus YLR027C, strain aat2, stronger effect = lower value
[60] = locus YLR113W, strain HOG1, stronger effect = lower value
[61] = locus YLR221C, strain rsa3, stronger effect = lower value
[62] = locus YLR258W, strain gsy2, stronger effect = lower value
[63] = locus YLR262C, strain YPT6 (second series), stronger effect = lower value
[64] = locus YLR320W, strain mms22, stronger effect = lower value
[65] = locus YLR342W, strain FKS1, stronger effect = lower value
[66] = locus YLR357W, strain rsc2, stronger effect = lower value
[67] = locus YLR370C, strain arc18, stronger effect = lower value
[68] = locus YLR384C, strain iki3, stronger effect = lower value
[69] = locus YML120C, strain ndi1, stronger effect = lower value
[70] = locus YMR058W, strain fet3, stronger effect = lower value
[71] = locus YMR125W, strain sto1, stronger effect = lower value
[72] = locus YMR129W, stronger effect = lower value
[73] = locus YMR205C, strain PFK2, stronger effect = lower value
[74] = locus YMR231W, strain pep5, stronger effect = lower value
[75] = locus YNL071W, strain lat1, stronger effect = lower value
[76] = locus YNL183C, strain NPR1, stronger effect = lower value
[77] = locus YNL209W, strain ssb2, stronger effect = lower value
[78] = locus YNL248C, strain rpa49, stronger effect = lower value
[79] = locus YNL322C, strain KRE1 (second series), stronger effect = lower value
[80] = locus YNR049C, strain mso1, stronger effect = lower value
[81] = locus YOR001W, strain rrp6, stronger effect = lower value
[82] = locus YOR070C, strain gyp1, stronger effect = lower value
[83] = locus YOR080W, strain dia2, stronger effect = lower value
[84] = locus YOR083W, strain WHI5, stronger effect = lower value
[85] = locus YOR106W, strain vam3, stronger effect = lower value
[86] = locus YOR231W, strain MKK1, stronger effect = lower value
[87] = locus YOR265W, strain rbl2, stronger effect = lower value
[88] = locus YOR270C, strain vph1, stronger effect = lower value
[89] = locus YOR290C, strain snf2, stronger effect = lower value
[90] = locus YPL051W, strain arl3, stronger effect = lower value
[91] = locus YPL078C, strain atp4, stronger effect = lower value
[92] = locus YPL106C, strain sse1, stronger effect = lower value
[93] = locus YPL240C, strain hsp82, stronger effect = lower value
[94] = locus YPL256C, strain CLN2, stronger effect = lower value

Measured: normalized growth

CCN[C@@H]1C[C@H](N)[C@@H](O[C@H]2OC(CN)=CC[C@H]2N)[C@H](O)[C@H]1OC1OC[C@](C)(O)[C@H](NC)[C@H]1O (stereo not given in full)
inactive: [1] 0.983 | [2] 0.995 | [3] 1.01 | [4] 1 | [5] 1.02 | [6] 1 | [7] 0.996 | [8] 1.01 | [9] 1.01 | [10] 0.977 | [11] 1 | [12] 0.989 | [13] 0.994 | [14] 0.983 | [15] 1 | [16] 1.01 | [17] 0.985 | [18] 1.01 | [19] 0.96 | [20] 1.01 | locus YDR195W, strain ref2 0.993 | [21] 0.998 | [22] 0.979 | [23] 0.986 | [24] 0.998 | [25] 0.989 | [26] 0.948 | [27] 0.981 | [28] 1.02 | [29] 0.997 | [30] 0.994 | [31] 1.01 | [32] 0.975 | [33] 0.998 | [34] 1 | [35] 0.995 | [36] 1.01 | [37] 0.995 | [38] 1.02 | [39] 0.999 | [40] 0.97 | [41] 1.02 | [42] 0.946 | [43] 0.984 | [44] 1.01 | [45] 0.972 | [46] 0.998 | [47] 0.989 | [48] 0.996 | [49] 0.996 | [50] 1.01 | [51] 1 | [52] 0.947 | [53] 0.986 | [54] 0.978 | [55] 0.995 | [56] 0.981 | [57] 1.01 | [58] 0.988 | [59] 1.01 | [60] 0.953 | [61] 0.987 | [62] 1 | [63] 1 | [64] 1.01 | [65] 0.997 | [66] 0.986 | [67] 0.994 | [68] 1 | [69] 0.983 | [70] 0.986 | [71] 1 | [72] 0.994 | [73] 1.03 | [74] 1 | [75] 1 | [76] 0.935 | [77] 1 | [78] 0.949 | [79] 0.995 | [80] 0.995 | [81] 0.982 | [82] 0.996 | [83] 0.998 | [84] 0.995 | [85] 0.985 | [86] 0.986 | [87] 1 | [88] 0.939 | [89] 0.987 | [90] 1 | [91] 0.972 | [92] 1 | [93] 0.986 | [94] 0.963

CN[C@@H]1[C@@H](O)C(OC2[C@@H](N)C[C@@H](N)[C@H](O[C@H]3O[C@H](C(C)O)[C@@H](O)[C@H](O)[C@H]3N)[C@H]2O)OC[C@]1(C)O (stereo not given in full)
inactive: [1] 0.963 | [2] 0.984 | [3] 0.986 | [4] 0.978 | [5] 0.989 | [6] 0.973 | [7] 0.968 | [8] 0.991 | [9] 0.981 | [10] 0.969 | [11] 0.976 | [12] 0.985 | [13] 0.966 | [14] 0.978 | [15] 0.967 | [16] 0.997 | [17] 0.982 | [18] 0.969 | [19] 1.02 | [20] 0.969 | locus YDR195W, strain ref2 0.973 | [21] 0.979 | [22] 0.967 | [23] 0.979 | [24] 0.938 | [25] 0.982 | [26] 0.977 | [27] 0.985 | [28] 0.964 | [29] 0.981 | [30] 0.977 | [31] 0.966 | [32] 0.971 | [33] 0.977 | [34] 0.96 | [35] 0.98 | [36] 0.977 | [37] 0.963 | [38] 0.976 | [39] 0.977 | [40] 1.05 | [41] 1.05 | [42] 0.966 | [43] 0.96 | [44] 0.966 | [45] 0.989 | [46] 0.984 | [47] 0.97 | [48] 0.976 | [49] 0.984 | [50] 0.982 | [51] 0.988 | [52] 0.995 | [53] 0.988 | [54] 0.979 | [55] 0.971 | [56] 0.988 | [57] 0.971 | [58] 0.976 | [59] 0.973 | [60] 0.995 | [61] 0.974 | [62] 0.969 | [63] 1.02 | [64] 0.976 | [65] 0.972 | [66] 0.977 | [67] 0.962 | [68] 0.958 | [69] 0.981 | [70] 0.985 | [71] 0.975 | [72] 0.989 | [73] 1.01 | [74] 0.965 | [75] 0.975 | [76] 0.942 | [77] 0.994 | [78] 0.987 | [79] 0.967 | [80] 0.979 | [81] 0.969 | [82] 0.974 | [83] 0.975 | [84] 0.976 | [85] 0.964 | [86] 1.04 | [87] 0.983 | [88] 0.981 | [89] 0.954 | [90] 0.983 | [91] 0.995 | [92] 0.988 | [93] 0.977 | [94] 1.02
